These results are taken from PubChem BioAssay (NCI).

Among the test systems are NCI-H23 lung; NCI-H226 lung; NCI-H322M lung; HOP-62 NSCLC; NCI-H460 lung; HOP-92 NSCLC; NCI-H522 lung; A549/ATCC NSCLC; 786-0 renal; COLO 205 colon.
What all share (assay): NCI-60 one-dose screen, 48 h (100 = growth as untreated, 0 = no growth, -100 = all killed)
What all share (conditions): 10 µM unless noted

SMILES strings stand for the structures. The panel holds about 83,000 compounds, 20% with a hit somewhere; the sample as a whole holds those more often.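 Assay: single dose, 48 h. Readout: percent growth (0 = no net growth; negative = cell death). Active: <10.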 A number with no mark means an inactive call. The source made the active and inactive calls.

For `Clc1cccc(Nc2ncnc3ccc(-c4cncc(-n5cnnn5)c4)cc23)c1`, the growth was 80% in the assay with NCI-H23 lung; 73% in the assay on NCI-H226 lung; 15.2% with NCI-H322M lung; 83% with HOP-62 NSCLC; 81.6% in the assay with NCI-H460 lung; 21.7% with HOP-92 NSCLC. For the same compound, the growth with NCI-H522 lung is 49.2%; with A549/ATCC NSCLC it was 55.7%; in the assay on 786-0 renal it was 42.9%; in the assay with COLO 205 colon it was 87.9%.
Turning to `CCCn1nc(C(=O)N2CCCCC2)c2c1CCC(N1CCC(c3ccncc3)CC1)C2` (stereo unspecified), the growth with NCI-H23 lung is 105%; in the assay with NCI-H226 lung it was 116%; in the assay with NCI-H322M lung it was 108%; in the assay on HOP-62 NSCLC it was 113%; in the assay on NCI-H460 lung, 110%; in the assay with HOP-92 NSCLC, 111%. The growth is 90.5% in the assay on NCI-H522 lung, 102% in the assay with A549/ATCC NSCLC, 101% in the assay on 786-0 renal and 115% with COLO 205 colon.
Take `C#CCn1cnc2cnc(Nc3cccc(NC(=O)CCl)c3)nc21`: the growth was -8.25% [6.25 µM] (active) in the assay with NCI-H23 lung; -26% [6.25 µM] (active) with NCI-H226 lung; 10.4% [6.25 µM] in the assay with NCI-H322M lung; 4.26% [6.25 µM] (active) in the assay on HOP-62 NSCLC; -13.4% [6.25 µM] (active) with NCI-H460 lung; 12.6% [6.25 µM] with HOP-92 NSCLC. Besides, the values for the growth in the assay with NCI-H522 lung, in the assay on 786-0 renal and in the assay on COLO 205 colon were -57.1% [6.25 µM] (active), 2.39% [6.25 µM] (active) and -57.3% [6.25 µM] (active), respectively.
With `CCOC(=O)c1nnn(Cc2cc(=O)oc3c2ccc2ccccc23)c1C`, the growth in the assay on NCI-H23 lung is 102%; in the assay on NCI-H226 lung, 105%; in the assay on NCI-H322M lung it was 98%; in the assay with HOP-62 NSCLC it was 106%; with NCI-H460 lung, 104%; in the assay with HOP-92 NSCLC it was 98.8%. Also, the growth in the assay on NCI-H522 lung is 96.3%; with A549/ATCC NSCLC it was 102%; in the assay on 786-0 renal, 102%; with COLO 205 colon, 107%.
For the compound `N#Cc1c(N)nnn1Cc1cc(=O)oc2ccc(O)cc12`, the growth in the assay with NCI-H23 lung is 106%; in the assay with NCI-H226 lung, 95.7%; with NCI-H322M lung it was 110%; in the assay on HOP-62 NSCLC, 106%; in the assay on NCI-H460 lung, 107%; with HOP-92 NSCLC, 95.7%. In addition, the growth in the assay with NCI-H522 lung is 89.6%; in the assay with A549/ATCC NSCLC, 98.7%; in the assay on 786-0 renal, 106%; in the assay on COLO 205 colon, 118%.
Regarding `COc1ccc(-c2cc(-c3cccc(Cl)c3)c(C#N)c(=O)[nH]2)c(OC)c1`, the growth with NCI-H23 lung is 92.2%; in the assay on NCI-H226 lung it was 101%; in the assay on NCI-H322M lung, 96%; in the assay on HOP-62 NSCLC it was 99.2%; with NCI-H460 lung it was 98.7%; in the assay on HOP-92 NSCLC, 68%. For the same compound, the growth in the assay on NCI-H522 lung was 90.6%; in the assay with 786-0 renal, 89.7%; with COLO 205 colon, 121%.
For `Cc1cnc(C(=O)NNc2nc3sc4c(c3c(=O)[nH]2)C(C)CCC4)cn1` (stereo unspecified), the growth with NCI-H23 lung is 22.9%; with NCI-H226 lung it was -8.7% (active); in the assay on NCI-H322M lung, 25.3%; in the assay with HOP-62 NSCLC, 8.82% (active); with NCI-H460 lung, 5.04% (active); in the assay with HOP-92 NSCLC, 43.6%. The growth with NCI-H522 lung is 26.1%; in the assay on A549/ATCC NSCLC, 12.3%; in the assay with 786-0 renal, 11.2%; in the assay on COLO 205 colon, 11.2%.
As to `O=C1Nc2ccccc2/C1=C/c1cccn1CCCCCn1c2ccccc2c(=O)c2ccccc21`, the growth is 69.6% in the assay on NCI-H23 lung; 70% in the assay on NCI-H226 lung; 98.8% in the assay on NCI-H322M lung; 58.3% in the assay on HOP-62 NSCLC; 95.9% with NCI-H460 lung; 65.5% in the assay with HOP-92 NSCLC. Moreover, the growth is 66.3% with NCI-H522 lung, 81.4% in the assay on A549/ATCC NSCLC, 105% in the assay on 786-0 renal and 56.2% in the assay on COLO 205 colon.
As for `CONC1=Nc2cc(NC(N)=NCc3ccccc3)c(N(C)C3CCCCC3)cc2OC1`, the growth in the assay on NCI-H23 lung is 68.3%; in the assay on NCI-H226 lung it was 67.3%; in the assay with NCI-H322M lung it was 87%; in the assay on HOP-62 NSCLC, 82.3%; in the assay on NCI-H460 lung, 59.7%; in the assay on HOP-92 NSCLC, 35.4%. The growth with NCI-H522 lung is 59.3%; in the assay with A549/ATCC NSCLC it was 78.7%; with 786-0 renal, 71.2%; in the assay on COLO 205 colon it was -36.1% (active).
Regarding `CCCN1C(=O)/C(=c2\sc3n(c2=O)C2C(NN=3)N(CC)C(=O)N2CC)c2ccccc21` (stereo unspecified), the growth was 37.8% in the assay on NCI-H23 lung; 57.1% with NCI-H226 lung; 45.8% in the assay with HOP-62 NSCLC; 5.57% (active) with NCI-H460 lung; 67.7% in the assay on HOP-92 NSCLC; 1.15% (active) with NCI-H522 lung. Moreover, the growth in the assay with A549/ATCC NSCLC was 26.2%; with 786-0 renal it was 36.5%; in the assay with COLO 205 colon it was 17.5%.
As for `O=C1CCc2c(sc3[nH]c(=S)n(Cc4ccc(Cl)cc4)c(=O)c23)C1`, the growth in the assay on NCI-H23 lung was -12.9% (active); with NCI-H226 lung it was -8.6% (active); with HOP-62 NSCLC it was -11.5% (active); with NCI-H460 lung it was 5.05% (active); in the assay on HOP-92 NSCLC, -44.2% (active); in the assay with NCI-H522 lung it was -18.6% (active). In addition, the growth in the assay on A549/ATCC NSCLC was 5.35% (active); in the assay on 786-0 renal, 21%; in the assay with COLO 205 colon, -67.5% (active).
